Measurements from PubChem BioAssay AID1578 (Sanford-Burnham Center for Chemical Genomics, 2009).
In all, about 290,000 compounds went through this assay and about 3,000 (1%) were called active. Shown is part of a subset that was picked to be rich in actives. Values without a mark were called inactive. No stated cut-off is given here; in the data, active means inhibition mostly above about 36% (no sharp cut-off); inactive means mostly below about 34%.

Assay: NOD1 signaling inhibitors, primary screen, cell-based, luminescence, uHTS (AID 1578);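 further: HEK-293T reporter cells stimulated with the NOD1 agonist gamma-tri-DAP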
Settings: NOD1-driven NF-kB luciferase reporter cells, at 4 µM, active compounds read high

Point of comparison: CSc1ccccc1NC(=O)C1=CC(c2cccs2)=NS(=O)(=O)N1C, inhibition 3.3%. Against it:
- COc1ccc(C(=O)/C=C/C(=O)N(Cc2ccc(F)cc2)C(C(=O)NC2CCCCC2)c2ccncc2)c(O)c1 (stereo unspecified) — lower, -6.1%
- CCCN(CC(=O)Nc1ccc(C(C)=O)cc1)CC(=O)Nc1ccccc1C — lower, -32.2%
- COc1cc2c(cc1OC)C(c1ccc(-c3ccc(Cl)c(Cl)c3)o1)=NCC2 — higher, 63.1%
- COc1cc2c(cc1OC)C(c1ccc(-c3ccc(Cl)cc3Cl)o1)=NCC2 — higher, 58.8%
- OCCN1CCN(c2cc(C(F)(F)F)nc3ccccc23)CC1 — lower, -6.8%
- C/C(=N\NC(=O)c1ccc(-c2ccccc2)cc1)c1ccco1 — lower, -46.6%
- COc1ccc(C(=O)N/C(N)=N/c2nc3ccccc3o2)cc1 — lower, -46.2%
- COc1ccc(CCNC(=O)CSc2nc3ccccc3o2)cc1 — lower, -19.1%
- O=C(CCCN1C(=O)/C(=C/c2cccs2)SC1=S)Nc1ccccc1O — lower, -2%
- COc1ccc(C(=O)CN2C(=O)c3ccccc3C2=O)cc1 — lower, -9.8%
- CCOC(=O)CSc1nc2c(sc(=S)n2Cc2ccco2)c(=O)n1-c1ccc(F)cc1 — higher, 14.1%
- CCOC(=O)CSc1nc2c(sc(=S)n2Cc2ccco2)c(=O)n1-c1ccccc1 — higher, 16.8%
- COc1ccccc1NC(=O)Cn1cnc2c(nc3n2CCCCC3)c1=O — lower, -24.1%
- CC(=O)C1=C(C)NC(C)=C(C(C)=O)C1c1ccccc1 — lower, -20.8%
- CCOc1ccc(C(=O)Nc2nnc(S(=O)(=O)Nc3ccccc3C)s2)cc1 — lower, -17.1%
- COC(=O)c1cc(=O)n(Cc2ccc3c(c2)OCO3)c(=Nc2ccc(F)cc2)s1 — higher, 48.7%
- CCOC(=O)c1ccc(N=c2sc(C(=O)OC)cc(=O)n2Cc2ccc3c(c2)OCO3)cc1 — higher, 22.1%
- Cc1nn(Cc2ccccc2)c(C)c1NC(=O)c1cc2nc(-c3ccco3)cc(C(F)(F)F)n2n1 — lower, -2%
- COc1ccc(C2NCCc3cc(OC)c(OC)cc32)cc1OC (stereo unspecified) — lower, -2.7%
- CCOc1cc2c(cc1OC)C(c1cccc([N+](=O)[O-])c1)NCC2 (stereo unspecified) — lower, -31.3%
- Clc1cccc2c3c([nH]c12)CCNC3 — lower, 0.5%
- COCc1[nH]nc2c1C(c1cccc(OC)c1)C(C#N)=C(N)O2 (stereo unspecified) — higher, 4.9%
- COCc1[nH]nc2c1C(c1ccc(OC)c(OC)c1)C(C#N)=C(N)O2 (stereo unspecified) — lower, -5.1%
- CC1(C(=O)NNC(=O)c2cccc([N+](=O)[O-])c2)CC1(Br)Br (stereo unspecified) — lower, -8.9%
- N/C(=N\OC(=O)c1cc(Cl)ccc1Cl)c1ccccn1 — higher, 9.6%
- N/C(=N\OC(=O)c1cc(Br)ccc1Cl)c1ccccn1 — lower, -19.5%
- N/C(=N\OC(=O)c1ccc([N+](=O)[O-])cc1Cl)c1ccccn1 — higher, 45.8%
- COc1ccccc1C(=O)O/N=C(\N)c1ccccn1 — lower, -10%
- CCOC(=O)C1=C(CN2CCCCCC2)NC(=O)NC1c1ccc2c(c1)OCO2 (stereo unspecified) — lower, -36.5%
- COc1ccc(C2NC(=O)NC(C)=C2C(=O)OCc2ccc3c(c2)OCO3)cc1OC (stereo unspecified) — higher, 15.1%
- CCOC(=O)C1=C(C)NC(=O)NC1c1ccc2c(c1)OCO2 (stereo unspecified) — higher, 18%
- CC1=C(C(=O)OCc2ccccc2)C(c2cccc([N+](=O)[O-])c2)NC(=O)N1 (stereo unspecified) — higher, 13.3%
- Cc1cc(NC(=O)CN(C)CCOc2ccccc2)ccc1Br — higher, 7.6%
- CCN(CC)C(=O)CSc1n[nH]c(=S)n1N — lower, -12.5%
- COC(=O)c1ccc(CSc2n[nH]c(-c3ccccc3)n2)o1 — lower, -16.9%
- COc1ccc(N2CC(C(=O)Nc3ccccc3C(=O)NC3CC3)CC2=O)cc1 (stereo unspecified) — lower, -5.8%
- CCOC(=O)c1cccc(N2C(=O)C3C4C=CC(CC4)C3C2=O)c1 (stereo unspecified) — higher, 7.8%
- CCSc1nnc(NC(=O)c2cccnc2)s1 — lower, -21.5%
- CCOC(=O)C1=C(C)NC(=O)NC1c1c(OC)ccc2ccccc12 (stereo unspecified) — lower, -31.2%
- C/C(=N\NC(=O)c1ccccn1)C12CC3CC(CC(C3)C1)C2 — lower, -2.5%
- O=C(NNC(=O)C12CC3CC(CC(C3)C1)C2)c1cnccn1 — lower, -14.6%
- O=C(N/C(=C/c1ccc(Br)cc1)C(=O)N1CCOCC1)c1ccco1 — lower, -24.4%
- COc1ccc(/C=C(/NC(=O)c2ccco2)C(=O)N2CCCC2=O)cc1 — lower, -22.3%
- CC(=O)c1cccc(CN2CCN(C3CCCCC3)C(CCO)C2)c1 (stereo unspecified) — lower, -6.2%
- CC(C)Oc1cccc(NC(=O)c2cnccc2C(F)(F)F)c1 — lower, -4.2%
- COc1ccc(C(=O)N/C(=C\c2cccc([N+](=O)[O-])c2)C(=O)Nc2cccc(C(=O)O)c2)cc1 — lower, -30.8%
- CC1=C(C)C(=O)C(N2CCOCC2)=CC1=O — lower, -11.2%
- CC(C)(C)C1=CC(=O)C(N2CCOCC2)=CC1=O — higher, 3.6%
- CC1CN(CCOc2ccc([N+](=O)[O-])cc2)CC(C)O1 (stereo unspecified) — lower, -4.4%
- C=CCN(c1ccccc1)S(=O)(=O)c1ccc(Cl)c(C(=O)OCC(=O)N(C)C2CCS(=O)(=O)C2)c1 (stereo unspecified) — lower, -31.4%
- Nc1c2c(nc3ccccc13)CCCC2 — lower, -26.6%
- Cc1cccc2c(C(=O)O)c3c(nc12)CCCCC3 — lower, -22.2%
- COc1ccc2[nH]c(C(=O)O)c(NS(=O)(=O)c3ccc(C)c(C)c3)c2c1 — lower, -3.1%
- Cc1nc(C)c(-c2csc(Nc3ccc(N)cc3)n2)s1 — higher, 16.7%
- Cc1ccc(Nc2nc(-c3sc(C)nc3C)cs2)cc1 — lower, -5%
- COC(=O)C(C)(C)ONC(=O)Nc1ccc([N+](=O)[O-])cc1 — lower, -7%
- CCOc1ccccc1C(=O)N/N=C/c1ccoc1 — lower, -17.7%
- CN=c1scc(-c2ccccc2Br)n1/N=C/c1ccc[nH]1 — higher, 12.4%
- CN=c1scc(-c2ccccc2F)n1/N=C/c1ccc(O)c(O)c1O — lower, -44.9%
- N#Cc1nc(COc2ccc(Cl)cc2Cl)oc1N1CCN(c2ccccc2)CC1 — higher, 21.8%
- COc1ccc(N2CCN(C(c3ccccc3OC)c3nnnn3C3CCCC3)CC2)cc1 (stereo unspecified) — lower, -19.3%
- CC(C)Oc1ccc(C(CC(=O)O)NC(=O)C2CCCCC2)cc1 (stereo unspecified) — lower, -11.6%
- COc1ccc(C(CC(=O)O)NC(=O)C2CCCCC2)cc1 (stereo unspecified) — higher, 19.1%
- CCOC(=O)N1CCN(C(=O)c2cccc(F)c2)CC1 — lower, -43.9%
- CCOc1cccc2sc(N(CCN(C)C)C(=O)CCS(=O)(=O)c3ccccc3)nc12 — lower, -29%
- Cc1ccc2sc(N(CCCN(C)C)C(=O)CCS(=O)(=O)c3ccccc3)nc2c1C — lower, -27%
- CN1C(=O)C2(C(C#N)=C(N)N(c3cc(Cl)cc(Cl)c3)C3=C2C(=O)CC(C)(C)C3)c2ccccc21 (stereo unspecified) — lower, -0.6%
- O=c1ccnc(SCCC(F)=C(F)F)[nH]1 — lower, -43.9%
- O/N=C\c1ccc(-c2ccccc2)o1 — higher, 3.8%
- Cn1c(CCN2CCN(c3ccccn3)CC2)nc2cc(NC(=O)COc3ccc(Cl)cc3)ccc21 — higher, 21%
- COc1ccc(CCNC(=O)c2ccc(-c3ccc([N+](=O)[O-])cc3Cl)o2)cc1 — higher, 4.2%
- COc1ccc(CCNC(=O)c2ccc(-c3ccc([N+](=O)[O-])cc3)o2)cc1OC — higher, 38.5%
- COc1ccc(-c2nnn(CC(=O)c3ccccc3)n2)cc1OC — lower, -8.9%
- COc1cc(/C=C/C(=O)O)cc(S(=O)(=O)N2CCc3ccccc3C2)c1OC — lower, -13.2%
- CC(CC(=O)NCCc1ccc(F)cc1)c1ccccc1 (stereo unspecified) — lower, -24.3%
- CN1c2ccsc2/C(=N/Nc2ccccc2)CS1(=O)=O — lower, -41.3%
- CN1c2ccsc2/C(=N/Nc2ccc(F)cc2)CS1(=O)=O — lower, -1.7%

With COc1cc2c(cc1OC)C(c1ccc(-c3ccccc3Cl)o1)=NCC2 the inhibition was 75.2% (active).
In the case of COc1ccc(C(=O)/C=C/Sc2nc3ccccc3o2)cc1, the inhibition is reported as 38.4% (active).
With N#CCSc1nc2c(sc(=S)n2Cc2ccco2)c(=O)n1-c1ccc(F)cc1 the inhibition was 66.5% (active).
For COC(=O)c1cc(=O)n(Cc2ccc3c(c2)OCO3)c(=Nc2ccccc2)s1, the inhibition was 73.6% (active).
For CCOc1ccc(C2NCCc3cc(OC)c(OC)cc32)cc1OC (stereo unspecified), the inhibition was 83.1% (active).
In the case of CCn1c2ccccc2c2cc(C3C(C#N)=C(N)Oc4n[nH]c(COC)c43)ccc21 (stereo unspecified), the inhibition is reported as 54.9% (active).
For N/C(=N\OC(=O)c1ccc(Cl)cc1Cl)c1ccccn1, the inhibition was 51.2% (active).
In the case of N/C(=N\OC(=O)c1ccccc1Cl)c1ccccn1, the inhibition is reported as 54.7% (active).
With CC1=C(C(=O)OCc2ccc3c(c2)OCO3)C(c2cccc([N+](=O)[O-])c2)NC(=O)N1 (stereo unspecified) the inhibition was 63.2% (active).
For CCOC(=O)C1=C(CCl)NC(=O)NC1c1ccc2c(c1)OCO2 (stereo unspecified), the inhibition was 72.5% (active).
In the case of O=C(NNC(=O)C12CC3CC(CC(C3)C1)C2)c1ccccn1, the inhibition is reported as 102% (active).
In the case of O=C(N/C(=C/c1ccc(Br)cc1)C(=O)N1CCCC1=O)c1ccco1, the inhibition is reported as 63.5% (active).
For Cc1cccc2c(N)c3c(nc12)CCCC3 (tested in a mixture with another compound), the inhibition was 53.2% (active).
For Cc1nc(C)c(-c2csc(Nc3ccc(F)cc3)n2)s1, the inhibition was 44.7% (active).
With CN=c1scc(-c2ccccc2F)n1/N=C/c1ccc[nH]1 the inhibition was 101% (active).
For O=C(O)CC(NC(=O)C1CCCCC1)c1ccc(OC2CCCC2)cc1 (stereo unspecified), the inhibition was 65.3% (active).
With COc1ccc(CCNC(=O)c2ccc(-c3ccc([N+](=O)[O-])cc3Cl)o2)cc1OC the inhibition was 95.8% (active).
For Cc1ccc(N/N=C2\CS(=O)(=O)N(C)c3ccsc32)cc1, the inhibition was 58.9% (active).
